Holding throughout (assay): NCI-60 one-dose screen, 48 h (100 = growth as untreated, 0 = no growth, -100 = all killed)
Common to all, as to details: 10 µM unless noted

For experiment [1], the system named is SK-MEL-2 melanoma.
Experiment [2] relates to EKVX NSCLC.
Experiment [3] has as its system SN12C renal.
Experiment [4] has as its system UO-31 renal.
The subject of experiment [5] is TK-10 renal.
Experiment [6] deals with ACHN renal.
The subject of experiment [7] is CAKI-1 renal.
Experiment [8] deals with A498 renal.
The test system of experiment [9] is CCRF-CEM leukemia.
For experiment [10], the system named is MOLT-4 leukemia.
Experiment [11] relates to RPMI-8226 leukemia.
For experiment [12], the system named is OVCAR-8 ovarian.
In experiment [13] the test system is OVCAR-5 ovarian.
Experiment [14] deals with OVCAR-4 ovarian.
For experiment [15], the system named is SK-OV-3 ovarian.
The subject of experiment [16] is IGROV1 ovarian.
The subject of experiment [17] is OVCAR-3 ovarian.
In experiment [18] the test system is HS 578T breast.
Experiment [19] deals with NCI/ADR-RES ovarian.

SMILES strings stand for the structures. This is part of a sample that, as a whole, favours compounds with a hit. Of some 83,000 tested, about 20% had one in any assay.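 A percent growth of 40 corresponds to 60% growth inhibition; 0 means no net growth; -100 means all cells died. Active threshold: below 10.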 Values without a mark were called inactive. Active and inactive are the calls of the source.

For the compound `CC(=O)Oc1ccccc1C(=O)N=C1[Se]CCCN1C(=O)c1ccccc1OC(C)=O`, the growth in experiment [1] is 91.4%; in [2], 75.7%; in experiment [3], -15.2% (active); in [4], -55.8% (active); in [5], 6.56% (active); in experiment [6], 20.8%. Also, the growth in experiment [7] was 52.5%; in [8] it was 68.6%; in experiment [9], 22.1%; in experiment [10] it was 9.25% (active); in experiment [11], 80.8%; in experiment [12], 47%. The growth was 90.8% in experiment [13]; 78.8% in experiment [14]; 141% in experiment [15]; 11.7% in experiment [16]; 7.64% (active) in [17]; 24.9% in experiment [18]. The growth in experiment [19] was 29%.

Turning to `COc1ccc2c(c1)c(-c1nn3cc(-c4cccs4)nc3s1)cn2C`, the growth in [1] was 91.5%; in experiment [2], 66.2%; in experiment [3], 79.3%; in [4], 39.3%; in experiment [5] it was 73.3%; in experiment [6], 69.9%. Also, the growth is 55.3% in experiment [7]; 50.3% in [8]; 67% in experiment [9]; 45.7% in [10]; 68.8% in experiment [11]; 85.3% in experiment [12]. In addition, the growth in experiment [13] was 66.5%; in [14], 70.6%; in [15] it was 84.8%; in experiment [16], 52.9%; in experiment [17], 96.4%; in experiment [18] it was 45.1%.

Consider `COc1cc(C(=O)/C=C/c2sc(Cl)nc2Cl)cc(OC)c1OC`, for which the growth was 82.7% in experiment [1]; 55.6% in experiment [2]; 7.55% (active) in experiment [3]; 67.2% in [4]; 94.3% in experiment [5]; -94.7% (active) in [6]. The growth was 37.1% in experiment [7]; 89.9% in experiment [8]; 10.9% in experiment [9]; 23.2% in [10]; -38% (active) in [11]; 33.6% in experiment [12]. Besides, the growth in experiment [13] was 77.1%; in experiment [14], 57.2%; in experiment [15], 97.7%; in experiment [16] it was 25.5%; in [17], -95.5% (active); in [18] it was 71.3%. In addition, the growth in experiment [19] was 76.3%.

`O=C(CCc1nnc(-c2c(Cl)cccc2Cl)o1)c1nc2ccccc2[nH]1`: the growth is 59.4% in experiment [1]; 61% in [2]; 61.2% in [3]; 52.1% in [4]; 64% in [5]; 81.3% in experiment [6]. The growth in experiment [7] was 59.8%; in experiment [8], 58.4%; in [9], 47.3%; in [10] it was 20.7%; in experiment [11] it was 30.9%; in [12], 57.2%. In addition, the growth is 81.2% in [13]; 58.8% in experiment [14]; 64.8% in [15]; 57.6% in experiment [16]; 66.4% in experiment [17]; 82.3% in [18]. In experiment [19], the growth was 63.3%.

As to `O=CN(SSN(C=O)C1CCCCC1)C1CCCCC1`, the growth is 111% in experiment [1]; 95.3% in experiment [2]; 99.7% in experiment [3]; 60.6% in experiment [4]; 106% in [5]; 105% in experiment [6]. Moreover, the growth in [7] was 101%; in [8] it was 116%; in [9] it was 111%; in experiment [10] it was 65.2%; in experiment [11] it was 120%; in experiment [12], 104%. In addition, the growth in experiment [13] is 113%; in [14] it was 101%; in experiment [15] it was 113%; in experiment [16], 100%; in [17] it was 107%; in experiment [18], 112%.

Consider `CNc1nc2c(s1)C(c1cc(F)ccc1F)CC(=O)N2` (configuration not stated), for which the growth was 61.3% in experiment [1]; 97.8% in experiment [2]; 71% in experiment [3]; 63.9% in experiment [4]; 17% in experiment [5]; 87.8% in [6]. Also, the growth in experiment [7] is 51.5%; in experiment [8], 34.4%; in experiment [9], 40%; in experiment [10], 37.3%; in experiment [11], 87.3%; in [12], 91.3%. For the same compound, the growth in experiment [13] is 89.7%; in experiment [14], 83.2%; in experiment [15], 71.9%; in experiment [16] it was 73.7%; in [17], 55.6%; in experiment [18], 70%. In addition, the growth in experiment [19] was 71.7%.

In the case of `O=C(N/N=C/c1c(Cl)cccc1Cl)c1ccc(C(F)(F)F)nc1Nc1cccc(C(F)(F)F)c1`, the growth was 26% in [1]; 16.9% in experiment [2]; 1.33% (active) in [3]; 1.91% (active) in experiment [4]; 1.46% (active) in experiment [5]; -15.7% (active) in experiment [6]. Further, the growth in experiment [7] was 13.8%; in [8] it was -5.26% (active); in [9], -8.45% (active); in experiment [10], -12.9% (active); in experiment [11], 13.8%; in experiment [12], 18.7%. Further, the growth in experiment [13] was 20.5%; in experiment [14] it was 13.1%; in experiment [15] it was 15%; in [16] it was 12.4%; in experiment [17], -58% (active); in [18], 11.4%.

`C[C@]12CC[C@@H]3c4cc(OC(F)F)c(OS(N)(=O)=O)cc4CC[C@H]3[C@@H]1CC[C@@H]2O`: the growth in experiment [1] is 46.3%; in experiment [2] it was 40.2%; in experiment [3] it was 32.6%; in experiment [4], 40.1%; in [5], 94.2%; in experiment [6], 44.9%. Moreover, the growth in experiment [7] is 41.4%; in experiment [8] it was -8.42% (active); in experiment [9] it was 16.5%; in [10], 18.7%; in experiment [11], 17.8%; in experiment [12] it was 35.3%. Also, the growth was 49.3% in experiment [13]; 63.2% in experiment [14]; 40.8% in experiment [15]; 34.5% in experiment [16]; -49.8% (active) in experiment [17]; 27.8% in [18].

As for `Cc1ccc(-c2nn(C)c(=O)c3noc(-c4ccc(C)cc4)c23)cc1`, the growth in [1] was 9.26% (active); in experiment [2], 56.5%; in [3], 44.1%; in [4], 41.7%; in experiment [5], 47.4%; in experiment [6], 43.5%. Also, the growth was 37.7% in experiment [7]; 25.6% in experiment [8]; 18.9% in [9]; 55.8% in experiment [10]; 20.4% in [11]; 43.8% in experiment [12]. Also, the growth in [13] is 57.4%; in experiment [14], 61.4%; in experiment [15] it was 26.7%; in experiment [16] it was 48.2%; in experiment [17] it was 8.74% (active); in experiment [18], 28%. In addition, the growth in experiment [19] is 30.4%.

The values above are taken from PubChem BioAssay (NCI).
